Screening results (PubChem)
TWEAK Fn14 block: inhibitors of TWEAK-Fn14 interaction signaling; TWEAK-stimulated Fn14 reporter cells, luciferase luminescence, 8 h; inhibition, % at 10 µM; actives 2% (n = 360,000); AID 1159606; in the data active = inhibition above about 50%
HSP90 inh: HSP90 refolding inhibition in rabbit reticulocyte lysate | luciferase refolding luminescence, 3 h | inhibition, % at 5.6 µM | actives 0.91% (n = 290,000) | AID 1789;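 active = inhibition above the screen-wide mean plus 3 SD, computed separately per campaign, cut at about 16% in these data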;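 note: 0% = DMSO wells and 100% = 60 µM geldanamycin wells; inhibitors lower the luminescence because luciferase stays unfolded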
C8 TRAIL sens: sensitizes caspase-8 expressing cells to TRAIL | NB7+C8 cells + TRAIL, ATPlite viability luminescence | inhibition (viability loss, TRAIL sensitization), % at 10 µM | actives 1% (n = 360,000);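 active = compounds causing at least 50% loss of cell viability in the single-dose screen, relative to plate controls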
HIF-2a block: blocks HIF-2a reporter activity; 786-0 RCC cells HIF-2a reporter, luciferase luminescence, overnight; actives 0.72% (n = 360,000); inhibition, % at 18.8 µM;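 active = inhibition of the luminescence signal of 40% or more relative to plate controls, in a single-dose primary screen at 18.75 µM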
aSyn UTR inh: MLPCN primary screen, SNCA 5' untranslated region. AID 1813. inhibition, % (tested at 7.5 µM). alpha-synuclein 5'UTR reporter, inhibitor activity. actives 0.82% (n = 300,000); in the data active = inhibition above about 60%;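 note: H4 neuroglioblastoma cells stably carrying SNCA 5'UTR luciferase fusion; 0% = DMSO wells and 100% = positive control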
TROY NFkB inh: TROY signaling inhibition. Q293 LMP1-TROYcd NF-kB luciferase reporter, 4 h. inhibition, % at 10 µM. actives 0.98% (n = 360,000);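 active = compounds whose plate-normalised and pattern-corrected inhibition of the luciferase reporter signal at the single screening dose is 50% or more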
* hit, by the source's call; x = not tested or not shown. Hits are enriched below; roughly 3.9% of the tested compounds scored in any of these assays.

SMILES	TWEAK Fn14 block	HSP90 inh	C8 TRAIL sens	HIF-2a block	aSyn UTR inh	TROY NFkB inh
CCc1cccc2c1Sc1ccccc1CC2N1CCNCC1 (stereo not drawn)	-16	x	-2	16	104*	-40
Cc1ccc(C(=O)N2c3ccccc3N=C(c3ccccc3)C2C(=O)NC(C)C)cc1 (stereo not drawn)	x	x	-8	-107	x	x
CCCCCC(=O)NN=C1CCN(Cc2ccccc2)CC1	94*	-1	-3	7	4	-3
CN(c1ccc(OCC(=O)Nc2nc(-c3ccccc3)cs2)cc1)S(=O)(=O)c1ccc(F)cc1	55*	5	21	-14	-88	18
CCOC(=O)c1c(N2C(=O)Nc3cc(Cl)c(Cl)cc3N2O)sc2c1CCCCC2	8	-5	11	1	x	53*
CC(=O)c1ccc(N/C=C\C(=O)c2ccc(C)cc2)cc1	-6	0	17	-250	-211	14
CCCOc1ccccc1C1CC(=O)Nc2cc3c(cc21)OCCO3 (stereo not drawn)	55*	0	-11	31	103*	48
CCN(CC)c1ccc(N=Cc2c(C)[nH]c3ccccc23)cc1	32	5	12	-16	63*	15
O=C(NCc1ccc(F)cc1)c1cc(C2CCCN(C(=O)c3ccc4c(c3)CCO4)C2)on1 (stereo not drawn)	5	x	3	12	x	6
Nc1nc2ccccc2n1S(=O)(=O)c1ccc(Cl)cc1	-1	x	3	11	x	11
COCCn1cnnc1SCC(=O)Nc1sc2c(c1C#N)CCC2	7	x	-6	3	x	4
COc1ccc(-c2noc(-c3ccc4c(c3)OCO4)n2)cc1	29	-3	45*	-229	-72	-26
CCC1NC(=O)c2cc3ccccc3cc2-n2c1nc1ccc(OC)cc1c2=O (stereo not drawn)	-5	x	19	8	x	6
CC(=O)Nc1ccc(-c2csc(NCCc3ccccc3)n2)cc1	-32	2	4	-244	-141	-9
Cc1ccc(Nc2nc(CSc3nnnn3-c3ccccc3)cs2)cc1	58*	0	1	-39	7	38
COc1ccc(NC(=O)N(C)C[C@@H]2Oc3cc(C#CCN(C)C)ccc3S(=O)(=O)N([C@H](C)CO)C[C@H]2C)cc1	0	x	-6	-4	x	-7
Cn1c(=O)n(CCc2ccccc2)c(=O)c2c1nc1n2CCCN1Cc1ccccc1	52*	5	25	8	8	29
COc1ccc(-c2csc(C(O)c3ccc(F)c(F)c3)n2)cc1 (stereo not drawn)	-30	x	11	-66	x	-39
CC1(C)c2ccccc2C(=O)c2ccccc21	-1	x	0	-5	x	-10
O=C(c1ccc(Cl)cc1)c1cc([N+](=O)[O-])ccc1N1CCOCC1	-14	4	9	35	118*	11
O=C(Nc1ccccc1NC(=O)c1c(F)c(F)c(F)c(F)c1F)c1c(F)c(F)c(F)c(F)c1F	-9	3	82*	14	0	9
O=C(CCCN1C(=O)/C(=C/c2ccccc2Cl)SC1=S)N1CCOCC1	29	8	5	49*	-50	9
COc1ccc(/C=C2\C(=O)ON=C2c2ccccc2)cc1	0	3	4	27	-1	-62
Cc1cc(S(=O)(=O)NCc2ccccc2)ccc1OCC(=O)Nc1cccc([N+](=O)[O-])c1	52*	-2	4	14	32	42
CC(=O)Nc1ccc(NC2=Nc3ccccc3N3C2=Nc2c(c(C)nn2-c2ccccc2)C3c2ccccc2)cc1 (stereo not drawn)	96*	6	72*	-12	27	27
SMILES	TWEAK Fn14 block	HSP90 inh	C8 TRAIL sens	HIF-2a block	aSyn UTR inh	TROY NFkB inh
COC(=O)c1ccccc1OCCOCCOc1cccc2cccnc12	-4	-3	-8	23	-5	3
Cc1[nH]c2ccccc2c1/C=C/C(=O)c1ccccc1	-7	-6	0	-213	-64	-82
OCCN(Cc1ccccn1)Cc1ccccn1	0	x	14	8	x	2
CCOc1ccccc1NC(=O)N1CCCc2ccccc21	16	-1	-8	-3	4	75*
C/C(=N\NC(=O)c1cc2ccccc2cc1O)c1ccccn1	24	4	58*	-76	88*	-58
CC(C)C[C@H]1CN(CCCC[C@H]2CNC(=O)C(=O)N2Cc2ccccc2)C(=O)C(=O)N1CC1CCCCC1	5	x	-14	-1	x	-3
O=C(Nc1ccc(-c2nc3ccccc3o2)cc1)c1cc(-n2cnnc2)ccc1Cl	76*	2	34	-192	-47	36
CCOc1ccccc1NC(=O)C1(S(=O)(=O)c2ccc(Cl)cc2)CC1	0	0	1	6	3	-3
O=C(CCCSCCCC(=O)NN=Cc1ccccc1)NN=Cc1ccccc1	25	x	-6	-13	x	20
CC(=O)c1ccc(N2CCC(c3cc(-c4ccc(Cl)cc4)n[nH]3)CC2)c([N+](=O)[O-])c1	62*	0	9	-16	50	48
C=CCN1C(=O)N(CC=C)c2cccc3cccc1c23	14	-1	10	21	4	66*
C=CCNC(=O)C1CC1(c1cccc(C)c1)c1cccc(C)c1 (stereo not drawn)	3	x	23	20	-7	-15
CCC(=O)OCCNc1cc(SCCC(=O)OC)c2nonc2c1[N+](=O)[O-]	2	-4	-3	17	3	27
Clc1ccc(-c2nc3nc4ccccc4nc3n2Cc2ccco2)cc1	59*	3	39	-165	x	-5
COc1ccc([N+](=O)[O-])cc1Nc1c2ccccc2nc2ccccc12	-14	-2	32	15	77*	3
COC(=O)Nc1nc2ccc(C(=O)c3ccc(F)cc3)cc2[nH]1	x	1	x	x	99*	x
OC(c1cccc(Cl)c1)c1ncc(-c2ccc(Oc3ccccc3)cc2)[nH]1 (stereo not drawn)	-2	x	0	-33	x	6
CNC(=O)COC(=O)c1c2c(nc3ccccc13)CCC2	-6	5	0	6	-4	18
CCCC(=O)N1CCN(c2ccc(NC(=O)c3cccs3)cc2Cl)CC1	-8	-2	-5	-6	-23	-7
CC(C)C(=O)Nc1cccc(-c2cn3ccccc3n2)c1	-23	16*	-4	7	-27	-8
Cc1nc2ccc(C(=O)N3c4ccccc4N=C(c4ccc(C(F)(F)F)cc4)C3C(=O)NC(C)(C)C)cc2[nH]1 (stereo not drawn)	x	x	8	-77	x	x
O=C(c1c(F)cccc1Cl)N(Cc1ccco1)C1CCS(=O)(=O)C1 (stereo not drawn)	-7	x	11	8	x	2
